Screens from PubChem BioAssay.
Shown are actives, neighbours in structure and some others; about 2.3% of the full set was active somewhere.
GLD-1 TGE inh: GLD-1-TGE RNA interaction inhibition (C. elegans) | Q17339 | purified GLD-1 + fluorescein TGE RNA, fluorescence polarization | inhibition, % at 5.96 µM | hit rate 0.44% among 320,000 | AID 2280;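 active = percent inhibition above a per-plate cutoff, the plate mean of test compounds plus 3 SD, cut at about 30% in these data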
MCL1-BIM inh: MCL1-BIM-BH3 interaction inhibition (human). inhibition, % at 10.9 µM. AID 2057. hit rate 0.68% among 320,000. GST-MCL1 / FITC-Bim-BH3 fluorescence polarization. Q07820;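 active = inhibition above the mean inhibition of all tested compounds plus 3 SD, set per campaign, cut at about 40% in these data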;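 note: higher means more loss of mP so more displacement of Bim peptide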
Target sequence (Q07820 whole entry, looked up): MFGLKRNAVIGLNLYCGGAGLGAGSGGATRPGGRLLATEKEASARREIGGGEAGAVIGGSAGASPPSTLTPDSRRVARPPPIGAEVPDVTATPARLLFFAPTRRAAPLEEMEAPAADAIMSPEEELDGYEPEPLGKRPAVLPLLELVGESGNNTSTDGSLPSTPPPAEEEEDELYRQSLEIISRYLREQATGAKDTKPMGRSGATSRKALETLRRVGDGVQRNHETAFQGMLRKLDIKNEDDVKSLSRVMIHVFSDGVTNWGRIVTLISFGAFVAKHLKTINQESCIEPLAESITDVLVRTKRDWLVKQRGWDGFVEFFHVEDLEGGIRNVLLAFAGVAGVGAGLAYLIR
Mcl1 Noxa PPI: Mcl-1/Noxa interaction inhibition. hit rate 1.5% among 220,000. inhibition, % at 21.7 µM. TR-FRET Mcl-1/Noxa peptide binding, 2 h. Q07820;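 active = compounds that cut the protein-peptide binding signal by more than 50% relative to plate controls in a single-dose test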;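 note: His-tagged Mcl-1 with rhodamine Noxa BH3 peptide and terbium anti-His antibody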
Bcl-xL primary: inhibitors of human Bcl-xL; inhibition, % at 10.9 µM; GST-Bcl-xL / FITC-Bim BH3 peptide fluorescence polarization; Q07817; AID 2129; hit rate 0.7% among 320,000;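 active = inhibition above the mean of all tested compounds plus 3 SD, cutoff set per campaign, cut at about 30% in these data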;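 note: inhibitors lower millipolarization by displacing the labeled peptide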
Target sequence (Q07817 whole entry, looked up): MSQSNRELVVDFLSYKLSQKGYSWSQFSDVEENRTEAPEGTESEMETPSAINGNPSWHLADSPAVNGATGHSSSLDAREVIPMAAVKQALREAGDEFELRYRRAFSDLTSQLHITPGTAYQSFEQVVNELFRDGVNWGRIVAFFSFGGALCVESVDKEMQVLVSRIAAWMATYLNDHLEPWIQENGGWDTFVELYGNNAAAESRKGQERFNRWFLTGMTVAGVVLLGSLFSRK
Bim-Mcl-1: disrupts Bim peptide binding to human Mcl-1; Q07820; Bead-based flow cytometry, Bim peptide-Mcl-1 binding; inhibition, % at 10 µM; hit rate 0.1% among 190,000; in the data active = inhibition above about 40%
Mcl1-Bid inh: disrupts binding of human Mcl-1 to Bid peptide; Q07820; TR-FRET Mcl-1/Bid-Dy647 peptide binding, 1536-well; inhibition, % at 21.7 µM; hit rate 0.97% among 220,000; AID 1021;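 active = compounds that cut the binding signal by more than half at the single screening dose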;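 note: His-tagged Mcl-1 with europium anti-His antibody binding Bid BH3 peptide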
Each line names hits and unclear results; the compound was inactive in the other large screens.

Cc1cc(NS(=O)(=O)c2ccc(NC(=O)COc3ccc(Br)cc3)cc2)nc(C)n1	none (no result: Mcl1 Noxa PPI, Bim-Mcl-1, Mcl1-Bid inh)
Cc1ccc2[nH]c(=O)c(C(c3nnnn3CC3CCCO3)N3CCCc4ccccc43)cc2c1 (stereo unspecified)	Bcl-xL primary 41.8
CCOC(=O)C1=CSC2=NS(=O)(=O)CCN12	none
Cc1cc2nc(-c3ccc(SCc4ccc(C(=O)O)cc4)nc3)[nH]c2cc1C	Mcl1 Noxa PPI 76
CC(C)CCNC(=O)CN(Cc1ccco1)C(=O)c1snc(C(N)=O)c1N	none
CCNc1ccc(Br)cc(C(=O)/C=C/c2ccccc2Cl)c1=O	none (no result: Mcl1 Noxa PPI, Bim-Mcl-1, Mcl1-Bid inh)
COCC(C)N1C(=O)Cc2c1nc(N)c1c(N)nc(N3CCN(c4ccccc4F)CC3)c(C#N)c21 (stereo unspecified)	none
COc1ccc(OC)c(-c2cc(C(=O)N3CCOCC3)no2)c1	none (no result: Mcl1 Noxa PPI, Bim-Mcl-1, Mcl1-Bid inh)
CC(C)c1ccc(/C=N/NC(=O)c2ccccc2Cl)cc1	Bim-Mcl-1 45.0
CNC(=O)/C(C#N)=C/c1ccc(-c2ccc(OC)cc2[N+](=O)[O-])o1	Mcl1-Bid inh 66.1
COc1ccccc1-c1cn[nH]c1-c1ccc(O)cc1O	none (no result: Mcl1 Noxa PPI, Bim-Mcl-1, Mcl1-Bid inh)
CCN(N=Nc1cccc([N+](=O)[O-])c1)c1cccc([N+](=O)[O-])c1	none
COc1ccc(C(OC(=O)c2ccco2)C(=O)NCc2ccc(C)cc2)cc1 (stereo unspecified)	none
Nc1ccc(N2CCN(C(=O)c3cccs3)CC2)cc1	Mcl1 Noxa PPI 61
CC(C)OC(=O)c1c(N)n(CCCN2CCOCC2)c2nc3ccccc3nc12	none
O=C(NCCCc1ccccc1)c1cc(COc2ccc(F)cc2Cl)on1	Bcl-xL primary 35 (no result: Mcl1 Noxa PPI, Bim-Mcl-1, Mcl1-Bid inh)
CC1SC(C)C(=O)N(CC(=O)Nc2ccc3c(c2)OCO3)C1=O (stereo unspecified)	none
Oc1ccccc1-c1cc(-c2ccco2)[nH]n1	none
O=C(O)c1[nH]c2ccccc2c1C=NCc1ccccc1Cl	Mcl1-Bid inh 88.7
CC[C@@]1(O)C(=O)OCc2c1cc1n(c2=O)Cc2cc3c(N)cccc3nc2-1	none (no result: Bim-Mcl-1)
COc1ccc(-c2cc3c(=O)n(CC(=O)NCc4ccccc4F)ncn3n2)cc1	none (no result: Mcl1 Noxa PPI, Bim-Mcl-1, Mcl1-Bid inh)
Cn1c(=O)c2c(C(=O)O)cc(-c3ccccc3)nc2n(Cc2ccccc2)c1=O	Bcl-xL primary 38 (no result: Mcl1 Noxa PPI, Bim-Mcl-1, Mcl1-Bid inh)
O=C(Cc1cccs1)N=Nc1c(O)[nH]c2ccc(Br)cc12	none (no result: Bim-Mcl-1)
Cc1ccc(S(=O)(=O)N(C)c2ccc(NS(C)(=O)=O)cc2)cc1	none
Cc1ccc(-c2cc(C(=O)Nc3ccccc3C)c3ccccc3n2)o1	Mcl1 Noxa PPI 66
COc1cc(/C=C(/C#N)c2nc3ccccc3[nH]2)ccc1OCC(=O)Nc1ccccc1C(C)C	Mcl1-Bid inh 59.4
O=C(O)Cn1nc2ccccc2n1	none
CCN=C1SC(C(=O)Nc2ccc(OC)cc2)CC(=O)N1CC (stereo unspecified)	Mcl1 Noxa PPI 64.3
Cc1ccc(S(=O)(=O)c2c(N)n(Cc3ccco3)c3nc4ccccc4nc23)cc1	GLD-1 TGE inh 44
COc1cc2[nH]c(=S)nc(Nc3ccc(NC(C)=O)cc3)c2cc1OC	Mcl1 Noxa PPI 78.4
Cc1cc(NC2CCCCC2)nc(-c2ccccc2O)n1	Mcl1-Bid inh 51.6
Cn1c(=O)c2c(ncn2CC(=O)N/N=C/c2ccc(Br)s2)n(C)c1=O	none
CC(=O)c1cc(O)c2ccccc2c1O	Mcl1 Noxa PPI 80 (no result: Bim-Mcl-1)
CNc1nc2ccccc2n1/N=C/c1cccc(OC)c1OC	Bim-Mcl-1 57
Cc1cc(C)n(C)c(=O)c1C#N	none
CCc1ccc(C2C(C#N)=C(N)SC(N)=C2C#N)s1	none
O=c1[nH]c(=S)[nH]c2c1C(c1ccc(Br)cc1)c1c([nH]c(=S)[nH]c1=O)O2	MCL1-BIM inh 72, Bcl-xL primary 39 (no result: Mcl1 Noxa PPI, Bim-Mcl-1, Mcl1-Bid inh)
O=c1cc(-c2ccccc2)oc2cc(O)c(O)c(O)c12	none (no result: MCL1-BIM inh, Mcl1 Noxa PPI, Bcl-xL primary, Bim-Mcl-1, Mcl1-Bid inh)
CN(C)c1ccc(C(=O)Nc2nnc(-c3ccc(Cl)cc3)o2)cc1	Mcl1 Noxa PPI 69
Cc1cc(C(=O)COC(=O)CCc2nc3ccccc3s2)c(C)n1C	Mcl1 Noxa PPI 59
COc1cc(C#CC#CCN2CCCCC2)ccc1O	Mcl1 Noxa PPI 51
O=c1cc(O)c2sc(Nc3ccc(F)c(Cl)c3)nc2[nH]1	Mcl1 Noxa PPI 52.8
NCCNC[C@@H]1COC2(CCCCCCCCCCC2)O1	Mcl1-Bid inh 58.9 (no result: Bim-Mcl-1)
CCOc1ccc(NC(=O)CC2C(=O)N(c3ccc(OC)cc3)C(=S)N2Cc2ccccn2)cc1 (stereo unspecified)	Mcl1-Bid inh 81.7
Cc1ccc(C)c(S(=O)(=O)ON2C(=O)c3ccccc3C2=O)c1	Mcl1 Noxa PPI 60
O=C(NCCc1ccccc1)C1CCN(S(=O)(=O)c2ccc(-c3nn[nH]n3)cc2)CC1	Mcl1-Bid inh 88
O=C1c2c(O)cc(O)cc2O[C@@]12c1c(cc(O)c3c1O[C@H](c1ccc(O)cc1)[C@@H](O)C3)O[C@@H]2c1ccc(O)cc1	Mcl1 Noxa PPI 66
c1ccc2[nH]c(-c3ccncc3)nc2c1	none
O=[N+]([O-])C1=C(Nc2cccc3ccccc23)CS(=O)(=O)C1	none
C[C@@]12C(=O)Nc3cc(F)c(F)cc3C(=O)N1[C@H]1c3cc(Cl)ccc3OC[C@@H]1[C@@H]2c1ccccc1	none (no result: MCL1-BIM inh, Mcl1 Noxa PPI, Bcl-xL primary, Bim-Mcl-1, Mcl1-Bid inh)
COc1ccccc1/C=C/C=N/NC(=O)c1ccccn1	none
O=[N+]([O-])c1ccc(CN2CCN(c3ccccc3)CC2)o1	none (no result: Mcl1 Noxa PPI, Bim-Mcl-1, Mcl1-Bid inh)
Cc1ccc(C2C(C(=O)c3cc4ccccc4o3)=C(O)C(=O)N2CCN2CCOCC2)cc1 (stereo unspecified)	none (no result: Mcl1 Noxa PPI, Bim-Mcl-1, Mcl1-Bid inh)
O=C1C2C3C=CC(C2C(=O)N1c1cccc(O)c1)C1C2C(=O)N(c4cccc(O)c4)C(=O)C2C31 (stereo unspecified)	Mcl1 Noxa PPI 94
Cc1ccc(NC(=O)CN2C(=O)S/C(=C/c3ccc(-c4cccc(C(=O)O)c4)o3)C2=O)cc1	Mcl1 Noxa PPI 83 (no result: GLD-1 TGE inh, MCL1-BIM inh, Bcl-xL primary)
CN(C)c1ccc(C(CC(=O)O)NC(=O)c2ccc(Cl)cc2)cc1 (stereo unspecified)	Mcl1 Noxa PPI 52
CC(=O)c1ccc(C(=O)Nc2nnc(-c3ccc(Cl)cc3)o2)cc1	none (no result: Bim-Mcl-1)
Cc1cc(C(F)F)n2nc(C(=O)Nc3sc4c(c3C(N)=O)CCC4)nc2n1	Mcl1 Noxa PPI 73.6
CCN(C(=O)CSc1nc(-c2ccccc2)cn1N)c1c(N)n(Cc2ccccc2)c(=O)[nH]c1=O	none (no result: Mcl1 Noxa PPI, Bim-Mcl-1, Mcl1-Bid inh)
CCOC(=O)[C@H]1[C@H]2COc3ccc(OC)cc3[C@@H]2N2C(=O)CN(Cc3ccc(F)cc3)C(=O)[C@@]12C	none (no result: Mcl1 Noxa PPI, Bim-Mcl-1, Mcl1-Bid inh)
CCN(CC)c1ccc(S(=O)(=O)N2CCOCC2)cc1NC(=O)c1cc(=O)c2ccccc2o1	none
Oc1ccc(Br)cc1-c1cc(-c2ccco2)[nH]n1	Mcl1 Noxa PPI 64
